# The campaign covered roughly 2,700 compounds. About 160 (5.9%) showed an effect of 50% or more. This excerpt belongs to a sample that is enriched for strong results.
# Target: Nonstructural protein 3 (Zika virus) (UniProt A0A024AXB9)
# [1] = PRVABC59, Concentration 15.0 uM, Number of replicates 1.0
# [2] = PRVABC59, Concentration 50.0 uM, Number of replicates 1.0
# Nonstructural protein 3 (Zika virus), sequence (A0A024AXB9 as listed by the source): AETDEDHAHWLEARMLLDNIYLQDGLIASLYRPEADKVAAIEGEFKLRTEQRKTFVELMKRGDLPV
smiles,measurement,setting,value
CN(C)c1ccc(C(=O)Nc2cc(Cl)cc(C(=O)NC(C)(C)CO)c2)nc1,inhibition,"PRVABC59, Concentration 49.5 uM, Number of replicates 2.0, Standard deviation 3.9613998246279105 %",-1.53%
same,inhibition,"PRVABC59, Concentration 99.01 uM, Number of replicates 2.0, Standard deviation 2.7948399639930708 %",0.849%
Cc1cc(CO)c2cccc(NC(=O)c3cccc(Cn4cncn4)c3)c2n1,inhibition,"PRVABC59, Concentration 49.95 uM, Number of replicates 2.0, Standard deviation 2.574308180740061 %",-0.138%
same,inhibition,"PRVABC59, Concentration 99.9 uM, Number of replicates 2.0, Standard deviation 1.9018768762288814 %",11.1%
Cc1cnccc1NC(=O)c1ccccc1-c1nc(C(C)C)no1,inhibition,"PRVABC59, Concentration 49.5 uM, Number of replicates 2.0, Standard deviation 0.2610834999883118 %",-0.098%
same,inhibition,"PRVABC59, Concentration 99.01 uM, Number of replicates 2.0, Standard deviation 1.3020487023400833 %",-0.148%
same,inhibition,"PRVABC59, Concentration 198.0 uM, Number of replicates 2.0, Standard deviation 1.8545350914642316 %",0.672%
O=C(c1cc(Cl)ccc1NS(=O)(=O)c1ccc(Oc2ccccc2Cl)cc1)N1CCN(c2ccc(Br)cn2)CC1,inhibition,[1],18.6%
O=C(NCCc1ccc(Cl)cc1Cl)c1cc(Cl)ccc1NS(=O)(=O)c1ccc(Oc2ccccc2Cl)cc1,inhibition,[1],27.1%
CN1CCN(C(=O)C2CCN(C(=O)C3CCN(c4ccc(C=O)cc4)CC3)CC2)CC1,inhibition,[2],21.1%
O=Cc1ccc(N2CCC(C(=O)N3CCC(N4CCCC4=O)CC3)CC2)cc1,inhibition,[2],23.2%
O=C(Nc1cc(Cl)cc([N+](=O)[O-])c1O)c1cc(Cl)ccc1NS(=O)(=O)c1ccc(Oc2ccccc2Cl)cc1,inhibition,[1],92.4%
O=C(Nc1ccccc1)c1cc(Cl)ccc1NS(=O)(=O)c1ccc(Oc2ccccc2Cl)cc1,inhibition,[1],54.2%
CCCOc1ccc(NC(=O)c2cc(Cl)ccc2NS(=O)(=O)c2ccc(Oc3ccccc3Cl)cc2)cc1,inhibition,[1],43.9%
O=C(Nc1cc(Cl)ccc1Br)c1cc(Cl)ccc1NS(=O)(=O)c1ccc(Oc2ccccc2Cl)cc1,inhibition,[1],24.1%
O=C(Nc1cc(Cl)cc(Cl)c1O)c1cc(Cl)ccc1NS(=O)(=O)c1ccc(Oc2ccccc2Cl)cc1,inhibition,[1],74.3%
CC(=O)Nc1ccc(NC(=O)c2cc(Cl)ccc2NS(=O)(=O)c2ccc(Oc3ccccc3Cl)cc2)cc1,inhibition,[1],63.1%
O=C(Nc1ccc(Oc2ccccc2Cl)cc1)c1cc(Cl)ccc1NS(=O)(=O)c1ccc(Oc2ccccc2Cl)cc1,inhibition,[1],19.7%
O=C(Nc1ccc([N+](=O)[O-])cc1)c1cc(Cl)ccc1NS(=O)(=O)c1ccc(Oc2ccccc2Cl)cc1,inhibition,[1],29.8%
O=C(Nc1ccc(O)cc1[N+](=O)[O-])c1cc(Cl)ccc1NS(=O)(=O)c1ccc(Oc2ccccc2Cl)cc1,inhibition,[1],32.2%
O=C(Nc1ccc([N+](=O)[O-])c2ccccc12)c1cc(Cl)ccc1NS(=O)(=O)c1ccc(Oc2ccccc2Cl)cc1,inhibition,[1],22.7%
O=C(Nc1ccc(Oc2ccc(Cl)cc2)cc1)c1cc(Cl)ccc1NS(=O)(=O)c1ccc(Oc2ccccc2Cl)cc1,inhibition,[1],14.2%
O=C(Nc1ccc2ccccc2c1O)c1cc(Cl)ccc1NS(=O)(=O)c1ccc(Oc2ccccc2Cl)cc1,inhibition,[1],14%
CCOc1ccccc1CCNC(=O)c1cc(Cl)ccc1NS(=O)(=O)c1ccc(Oc2ccccc2Cl)cc1,inhibition,[1],9.83%
CNC(=O)c1cc(Cl)ccc1NS(=O)(=O)c1ccc2[nH]cnc2c1,inhibition,"PRVABC59, Concentration 49.5 uM, Number of replicates 2.0, Standard deviation 2.3657282322003765 %",-9.41%
Cc1cc(CO)c2cccc(Nc3cc(C)on3)c2n1,inhibition,"PRVABC59, Concentration 49.95 uM, Number of replicates 2.0, Standard deviation 0.1664787029188791 %",-8.71%
CN(C(=O)c1cc(Cl)ccc1NS(=O)(=O)c1ccc(Oc2ccccc2Cl)cc1)[C@H]1CS(=O)(=O)C[C@@H]1O,inhibition,[1],1.21%
Cc1cc(CO)c2cccc(C[C@H](NC(=O)c3cc(C(=O)O)[nH]n3)C(=O)O)c2n1,inhibition,"PRVABC59, Concentration 49.95 uM, Number of replicates 2.0, Standard deviation 1.6911148062176817 %",1.37%
same,inhibition,"PRVABC59, Concentration 99.9 uM, Number of replicates 2.0, Standard deviation 1.9620942703325182 %",8.92%
O=Cc1ccc(N2CCC(C(=O)Nc3ccc(C(F)(F)F)cc3[N+](=O)[O-])CC2)cc1,inhibition,[2],22.3%
O=C(c1cc(Cl)ccc1NS(=O)(=O)c1ccc(Oc2ccccc2Cl)cc1)N1CCC(c2nc3ccccc3[nH]2)CC1,inhibition,[1],20.5%
Cc1cc(CO)c2cccc(CC(=O)N[C@@H](CCC(N)=O)C(=O)O)c2n1,inhibition,"PRVABC59, Concentration 49.95 uM, Number of replicates 2.0, Standard deviation 0.13741625923449508 %",69.6%
same,inhibition,"PRVABC59, Concentration 99.9 uM, Number of replicates 2.0, Standard deviation 0.11197439842459092 %",81.6%
Cc1cc(CO)c2cccc(Cc3ccccc3C(=O)N[C@@H](CCC(N)=O)C(=O)O)c2n1,inhibition,"PRVABC59, Concentration 49.95 uM, Number of replicates 2.0, Standard deviation 1.0696657731948411 %",-4.71%
same,inhibition,"PRVABC59, Concentration 99.9 uM, Number of replicates 2.0, Standard deviation 0.7655451252044032 %",0.649%
Cc1cc(CO)c2cccc(Cc3cccc(C(=O)N[C@@H](CCC(N)=O)C(=O)O)c3)c2n1,inhibition,"PRVABC59, Concentration 49.95 uM, Number of replicates 2.0, Standard deviation 1.9977585963676485 %",14.4%
same,inhibition,"PRVABC59, Concentration 99.9 uM, Number of replicates 2.0, Standard deviation 0.9280938346971718 %",36%
Cc1cc(CO)c2cccc(CC(=O)Nc3cccc(C(N)=O)c3)c2n1,inhibition,"PRVABC59, Concentration 49.95 uM, Number of replicates 2.0, Standard deviation 0.035627236808440856 %",58.9%
same,inhibition,"PRVABC59, Concentration 99.9 uM, Number of replicates 2.0, Standard deviation 0.025447255606513557 %",72.8%
Cc1cc(CO)c2cccc(Nc3nonc3C(N)=O)c2n1,inhibition,"PRVABC59, Concentration 49.95 uM, Number of replicates 2.0, Standard deviation 1.4175935710362748 %",4.15%
same,inhibition,"PRVABC59, Concentration 99.9 uM, Number of replicates 2.0, Standard deviation 2.0633301575187155 %",4.07%
Cc1cc(CO)c2cccc(Cc3cccc(C(=O)Nc4cccc(C(N)=O)c4)c3)c2n1,inhibition,"PRVABC59, Concentration 49.95 uM, Number of replicates 2.0, Standard deviation 0.1992514179713741 %",-3.36%
same,inhibition,"PRVABC59, Concentration 99.9 uM, Number of replicates 2.0, Standard deviation 0.4299637092619174 %",-0.56%
Cc1cc(CO)c2cccc(Cc3cccc(C(=O)Nc4nonc4C(N)=O)c3)c2n1,inhibition,"PRVABC59, Concentration 49.95 uM, Number of replicates 2.0, Standard deviation 1.609742570683987 %",20.1%
same,inhibition,"PRVABC59, Concentration 99.9 uM, Number of replicates 2.0, Standard deviation 0.8074931564941592 %",55.3%
Cc1cc(CO)c2cccc(Cc3ccccc3C(=O)Nc3cccc(C(N)=O)c3)c2n1,inhibition,"PRVABC59, Concentration 49.95 uM, Number of replicates 2.0, Standard deviation 0.5610502494199251 %",-2.71%
same,inhibition,"PRVABC59, Concentration 99.9 uM, Number of replicates 2.0, Standard deviation 0.1363299663609753 %",0.693%
Cc1cc(CO)c2cccc(Cc3cccc(C(=O)NCC(N)=O)c3)c2n1,inhibition,"PRVABC59, Concentration 49.95 uM, Number of replicates 2.0, Standard deviation 1.0591786257609663 %",-5.74%
same,inhibition,"PRVABC59, Concentration 99.9 uM, Number of replicates 2.0, Standard deviation 0.9490662751035868 %",-1.72%
Cc1cc(CO)c2cccc(CC(=O)Nc3nonc3C(N)=O)c2n1,inhibition,"PRVABC59, Concentration 49.95 uM, Number of replicates 2.0, Standard deviation 0.05598719921229546 %",82%
same,inhibition,"PRVABC59, Concentration 99.9 uM, Number of replicates 2.0, Standard deviation 1.0790078750483718 %",86.1%
Cc1cc(CO)c2cccc(Cc3ccccc3C(=O)Nc3nonc3C(N)=O)c2n1,inhibition,"PRVABC59, Concentration 49.95 uM, Number of replicates 2.0, Standard deviation 0.12584307180819165 %",-4.45%
same,inhibition,"PRVABC59, Concentration 99.9 uM, Number of replicates 2.0, Standard deviation 0.39850300453014226 %",-1.53%
Cc1cc(CO)c2cccc(CC(=O)Nc3ccc(C(=O)O)o3)c2n1,inhibition,"PRVABC59, Concentration 49.95 uM, Number of replicates 2.0, Standard deviation 1.3790313962849292 %",42.9%
same,inhibition,"PRVABC59, Concentration 99.9 uM, Number of replicates 2.0, Standard deviation 0.49288480262410383 %",40.6%
